Sampled rows, rich in hits. Any-hit rate of the full collection: about 5.8%.
Gal4-VP16 FLuc: inhibits Gal4-VP16 luciferase reporter, ROR gamma counter-screen; Drosophila S2 Gal4-VP16 UAS-luciferase, luminescence, 20 h; Potency, µM (series often up to 53.6 µM), inactives show at the top dose activity, negative = inhibition, actives largely listed as inhibitors; hit rate 3.5% among 310,000;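 further: Gal4-VP16 expression switched on by copper sulfate through the metallothionein promoter; potency means the concentration at half of the fitted maximal effect; on the % scale 0 is the no-effect control and ±100 the full control effect; nearly all actives have a fitted effect of over 50% in size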
TRPV1 agonist: activates the human vanilloid receptor TRPV1; Q8NER1; TRPV1-expressing cells, Fluo-8 calcium influx, agonist mode; activation, % at 8.33 µM; hit rate 0.19% among 320,000; in the data active means activation above about 80%; inconclusive means between about 30% and that limit; further: 0% is about no effect
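TRPV1-expressing cells were cultured overnight at 35.5C and loaded with Fluo-8 calcium dye for 40 to 90 min at room temperature. After a 10 s baseline, compound was added and calcium influx was read kinetically for 3 min (ex 480/em 520 nm).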
RORgamma inh: blocks mouse ROR gamma transcriptional activity; Drosophila S2 Gal4-RORgamma UAS-luciferase reporter, 20 h; hit rate 5.4% among 310,000; Potency, µM (series often up to 53.6 µM), inactives show at the highest dose activity change, negative = inhibition, hits mostly inhibitors; further: potency means the concentration at half of the fitted maximal effect; on the % scale 0 is the no-effect control and ±100 the full control effect; nearly all actives have a fitted effect of over 60% in size
Target sequence (P51450 whole entry, looked up, the tested form may be a part): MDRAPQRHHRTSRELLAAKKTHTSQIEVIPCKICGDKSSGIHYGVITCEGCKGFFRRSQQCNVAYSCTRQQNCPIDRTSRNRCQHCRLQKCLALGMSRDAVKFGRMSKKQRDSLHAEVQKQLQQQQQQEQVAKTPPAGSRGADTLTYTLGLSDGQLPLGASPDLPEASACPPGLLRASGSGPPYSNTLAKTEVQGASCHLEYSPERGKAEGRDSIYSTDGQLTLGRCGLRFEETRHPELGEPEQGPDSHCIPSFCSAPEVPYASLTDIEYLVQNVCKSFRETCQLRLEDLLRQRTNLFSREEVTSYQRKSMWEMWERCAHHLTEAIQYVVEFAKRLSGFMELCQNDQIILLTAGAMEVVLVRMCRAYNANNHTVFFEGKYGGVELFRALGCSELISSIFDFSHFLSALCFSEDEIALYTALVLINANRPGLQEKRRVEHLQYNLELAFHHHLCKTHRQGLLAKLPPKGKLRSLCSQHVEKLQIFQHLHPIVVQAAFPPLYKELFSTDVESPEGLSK
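Luciferase reporter read in Schneider cells carrying Gal4-RORγ (mouse) and UAS-Photinus luciferase; cells given compound 1 h before 700 uM copper sulfate induction, then incubated 20 h at ambient temperature.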
TRPV1 potentiator: potentiators of human vanilloid receptor 1 (TRPV1) | Q8NER1 | potentiation, % at 8.33 µM | TRPV1-expressing cells, Fluo-8 calcium influx, capsaicin EC20 potentiation | hit rate 0.02% among 320,000; in the data active means potentiation above about 80%; inconclusive means between about 30% and that limit; further: 0% is about no effect
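Fluo-8 calcium influx in TRPV1-expressing cells, kinetic read (ex 480/em 520 nm). Compound added and read 3 min for agonist activity, followed by capsaicin at EC20 final and 2 min further read for enhancement.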
uPA surface inh: inhibitors of cell surface uPA generation | cell surface uPA generation assay, qHTS | Potency, µM (highest dose often 38.3 µM), for the others: at the top dose activity change, negative = inhibition, most hits filed as inhibitors | hit rate 0.31% among 330,000 | AID 540303; active means well fitted inhibition curve with a large enough effect; inconclusive means small, poorly fitted or top-dose-only effect; inactive means no such curve, though single readings can be large or run the other way; tested in mouse RAW 264.7 cells; further: potency means the concentration at half of the fitted maximal effect; on the % scale 0 is the no-effect control and ±100 the full control effect; nearly all actives have a fitted effect of over 55% in size
Numbers without * were called inactive; ? = inconclusive; · = no result shown; [ ] = dose if it differs, or a comment. Unless noted, the call rests on the fitted dose curve; in most records, active means well fitted curve in the direction sought with a large enough effect; inconclusive means small, poorly fitted or top-dose-only effect, or another doubt; inactive means no such curve, though single readings can be large; an effect the other way counts as inactive or inconclusive.

SMILES	Gal4-VP16 FLuc	TRPV1 agonist	RORgamma inh	TRPV1 potentiator	uPA surface inh
O=C(Nc1ccc(Cl)cc1C(F)(F)F)C(Sc1nnc(-c2cccs2)o1)c1ccccc1 (stereo not drawn)	2.4%	8.2	-27.1%	-4.4	-10.8%
Cn1c(=O)c2c(nc(CN3CCN(c4ccccc4)CC3)n2CCCc2ccccc2)n(C)c1=O	·	·	·	·	4.8%
O=C(c1ccc(F)cc1)N1CCN(c2ccc([N+](=O)[O-])cc2-n2cccc2)CC1	1.1%	-2.4	28.8%	5.1	-5.0%
CC(=O)NC(=S)Nc1ccc(-c2nc3ccc(C)cc3s2)cc1	1.78µM*	-1.8	0.501µM*	6.9	-8.2%
CNC(=S)NNC(=O)COc1ccc(C)c(C)c1	7.08µM*	-3.6	6.31µM*	29.1	1.8%
CCCCc1ccc(NC(=S)NCCN2CCOCC2)cc1	?	22.6	10µM*	-15.0	-3.5%
CCCCCCC(=O)Nc1ccc(C(=O)N/N=C/c2cccnc2)cc1	-0.9%	85.7*	-25.6%	13.4	-5.0%
CCNC(=O)COC(=O)c1cc(-c2ccc(OC)cc2)nc2ccccc12	-19.6%	?	-0.6%	4.9	?
O=C(CCN1C(=O)C2C3C=CC(C4CC34)C2C1=O)Oc1cccc2cccnc12 (stereo not drawn)	7.94µM*	0.3	2µM*	-16.8	-7.3%
Cc1cc(Br)ccc1OCCn1ccnc1	-5.1%	2.6	-16.3%	-1.7	2.2%
S=C(NCc1ccccc1)NCc1ccccc1Cl	20µM*	?	12.6µM*	-2.1	-12.6%
CCNC(=S)N/N=C(\C)c1cccc(OC)c1	-25.1%	1.3	2.51µM*	-10.9	25.2%
CCC(=O)N/N=C/c1ccc(-c2ccc([N+](=O)[O-])cc2)o1	9.3%	6.9	-9.1%	-3.5	0.8%
S=C1NC[C@H](c2ccccc2)N1CC1CCCCC1	4.47µM*	10.1	1.12µM*	-4.2	0.4%
COc1cc(/C=N/Nc2ncnc3sc4c(c23)CCC4)ccc1O	?	16.0	-10.0%[10 µM]	-8.7	-4.0%
S=c1[nH]nc(COc2ccccc2)n1/N=C/C=C/c1ccccc1	4.47µM*	-4.8	?	9.1	-2.0%
S=C(NCCCN1CCOCC1)NC1CC1	6.1%	-2.8	-10.2%	2.2	11.8%
S=C(NCC1CCCO1)NC1CCCC1 (stereo not drawn)	-21.8%	0.6	12.6µM*	1.7	3.2%
CCCCc1nc(N2CCN(C(=O)c3ccco3)CC2)c(C#N)c2c1CCCC2	?	86.4*	11.0%	-26.7	-22.9%
C=CCn1c(-c2cccn(Cc3ccc(Cl)cc3)c2=O)n[nH]c1=S	?	-1.7	6.31µM*	-1.9	·
Cc1ccccc1C(=O)NNC1=NCCC1	14.1µM*	0.1	12.6µM*	-2.1	·
COc1ccc2nc(C3CCCCC3)c3c(c2c1)CCC3	·	·	·	·	5.3%
CN(C)c1ncc2nc(-c3ccccc3)c(=O)n(Cc3ccc(F)cc3)c2n1	16.3%	·	-14.1%	·	·
COc1ccc(Cl)cc1C(=O)NNC(=S)NC(=O)c1cc(-c2ccc(Cl)cc2)nc2ccccc12	?	5.8	1.26µM*	-2.1	-0.8%
COc1cc(C=O)ccc1OCc1ccccc1Br	11.2µM*	5.5	10µM*	13.4	-4.9%
SMILES	Gal4-VP16 FLuc	TRPV1 agonist	RORgamma inh	TRPV1 potentiator	uPA surface inh
O=C(/C=C/c1ccc(OC(F)F)cc1)OCC(=O)N1CCN(C(=O)c2ccco2)CC1	4.4%	-8.9	-6.0%[10 µM]	-0.1	-0.9%
C=CCOc1ccccc1CNc1ccc2c(c1)OCCO2	?	8.9	4.47µM*	-6.0	-9.5%
COc1ccccc1-c1ccc2ncnc(N(C)C)c2c1	-7.0%	·	?	·	·
CS(=O)(=O)c1cccc(C(=O)Nc2nnc(C3=COCCO3)o2)c1	·	-5.5	·	9.2	-1.5%
CC(=O)c1c(O)cc(O)c(C(C)=O)c1O	10µM*	-1.7	?	-9.9	13.3%
CCOc1ccc(S(=O)(=O)N2CCOCC2)cc1NC(=O)CCOc1ccc(C(C)(C)C)cc1	·	22.6	·	-10.5	2.1%
CCOc1ccc(NC(=S)N2CCC(C(O)(c3ccccc3)c3ccccc3)CC2)cc1	?	-1.0	12.6µM*	7.1	-2.6%
CCCCc1ccc(NC(=O)CN(C)CC(=O)Nc2ccccc2Cl)cc1	0.2%	19.1	-0.4%	-3.1	-1.8%
COC(=O)C/C=C1\c2ccccc2[C@H](OC)[C@H]1C	-10.3%[10 µM]	·	5.9%[10 µM]	·	·
COc1cccc2c1nc(C)c1cc(C)oc12	-15.6%	-5.0	-76.9%	-5.3	-7.8%
